The source of these data is ChEMBL document CHEMBL3988442, “University of Dundee, Small-Polar-MMV Screening Library” (2021).

Each structure is given as a SMILES string.

For this assay, the target named is T1, Methionyl-tRNA synthetase, putative (Leishmania donovani (strain BPK282A1)) (UniProt E9BF75).
T1 sequence (whole entry): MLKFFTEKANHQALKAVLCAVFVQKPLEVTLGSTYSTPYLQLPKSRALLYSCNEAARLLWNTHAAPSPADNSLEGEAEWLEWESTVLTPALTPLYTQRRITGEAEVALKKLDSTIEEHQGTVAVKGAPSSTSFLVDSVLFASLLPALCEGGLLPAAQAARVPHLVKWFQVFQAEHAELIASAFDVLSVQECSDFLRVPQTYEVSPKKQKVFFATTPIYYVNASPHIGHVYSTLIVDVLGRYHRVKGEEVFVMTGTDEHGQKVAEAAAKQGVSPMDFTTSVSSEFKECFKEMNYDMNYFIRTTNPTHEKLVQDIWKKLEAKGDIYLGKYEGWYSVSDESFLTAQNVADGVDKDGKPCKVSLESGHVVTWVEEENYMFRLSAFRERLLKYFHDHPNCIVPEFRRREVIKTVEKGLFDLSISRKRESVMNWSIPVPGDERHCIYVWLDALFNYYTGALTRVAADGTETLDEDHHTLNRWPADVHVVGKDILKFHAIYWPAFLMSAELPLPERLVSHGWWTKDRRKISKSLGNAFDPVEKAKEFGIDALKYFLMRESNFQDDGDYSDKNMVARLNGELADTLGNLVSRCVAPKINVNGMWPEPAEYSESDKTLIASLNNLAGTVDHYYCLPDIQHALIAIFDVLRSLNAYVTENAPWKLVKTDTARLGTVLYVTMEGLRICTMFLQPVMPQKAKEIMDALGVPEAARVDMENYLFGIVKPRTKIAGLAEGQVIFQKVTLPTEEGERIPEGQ
As to the kind of experiment: Leishmania donovani Methionine tRNA synthetase (LdMetRS):v7. Dose response assay. Further details: conc 80 nM, time 150 minutes. It counts as functional.

As for `CCc1nc(NCCOC)c2c3c(sc2n1)CCC3`, the PXC50 was below 4 (MAX_EFFECT 5.793450882) and below 4 (MAX_EFFECT 9.41475827).
Compound `FC1(F)CCN(Cc2ccccn2)CC12CCN(c1ncccn1)C2` (stereo not drawn) returned a PXC50 (MAX_EFFECT 3.628117914) below 4 and a PXC50 (MAX_EFFECT 16.82242991) below 4.
For `CN(CCO)c1nc(-c2ccsc2)nc2sc3c(c12)CCCC3`, the PXC50 is below 4 (MAX_EFFECT 26.13333333) and below 4 (MAX_EFFECT 28.04232804).
Turning to `CCc1nc(N2CCCC2C(=O)O)c2c3c(sc2n1)CCC3` (stereo not drawn), the PXC50 was below 4 (MAX_EFFECT 9.836065574) and below 4 (MAX_EFFECT 11.76470588).
Turning to `CCc1nc(NCCCO)c2cc(CC)sc2n1`, the PXC50 was below 4 (MAX_EFFECT 1.262626263) and below 4 (MAX_EFFECT 8.163265306).
In the case of `NS(=O)(=O)c1ccc(Cl)cc1Cl`, the PXC50 was below 3 (MAX_EFFECT 7.991360691) and below 3 (MAX_EFFECT 11.97718631).
For `CCN1c2ccc(-c3cncn3CCCn3ccnc3C)cc2CC1C` (stereo not drawn), the PXC50 is, setting by setting: (MAX_EFFECT 36.73469388) below 4; (MAX_EFFECT 44.48598131) below 4.
As for `CCN(CC)c1ccc2ccc(C(=O)N(CCOC)CCOC)cn12`, the PXC50 was below 4 (MAX_EFFECT 40.55555556) and below 4 (MAX_EFFECT 42.72300469).
In the case of `O=C(c1c[nH]cn1)N1CCC(F)(F)C2(CCN(c3cccc(F)c3)C2)C1` (stereo not drawn), the PXC50 is below 4 (MAX_EFFECT 45.5399061) and below 4 (MAX_EFFECT 46.11111111).
With `CC(C)C[C@H](N)COc1ccccc1C(=O)c1ccccc1`, the PXC50 runs as follows: (MAX_EFFECT 1.863354037) below 4; (MAX_EFFECT -0.213219616) below 4.
`CN(CCO)c1nc(-c2cccs2)nc2sc3c(c12)CCCC3`: the PXC50 runs as follows: (MAX_EFFECT 31.46666667) below 4; (MAX_EFFECT 36.50793651) below 4.
For `CCc1cc2c(NC(C(=O)O)C(C)C)nc(-c3ccccc3)nc2s1` (stereo not drawn), the PXC50 (MAX_EFFECT 27.80748663) is below 4 and the PXC50 (MAX_EFFECT 31.69398907) is below 4.
For `Cc1sc2nc(-c3cccs3)nc(N3CCNC(=O)C3)c2c1C`, the PXC50 was below 4 (MAX_EFFECT 4.8) and below 4 (MAX_EFFECT 8.994708995).
Take `FC1(F)CCN(Cc2ccccn2)CC12CCN(c1cnccn1)C2` (stereo not drawn): the PXC50 runs as follows: (MAX_EFFECT 7.476635514) below 4; (MAX_EFFECT 8.163265306) below 4.
With `OCc1ccc(Cl)cc1Cl`, the PXC50 (MAX_EFFECT 13.11787072) is below 3 and the PXC50 (MAX_EFFECT 18.35853132) was below 3.
For the compound `CCOC(=O)CCN(C)c1nc(C)nc2sc(-c3ccccc3)cc12`, the PXC50 is below 4 (MAX_EFFECT 45.45454545) and below 4 (MAX_EFFECT 46.44808743).
Turning to `Cc1nc(NCC2COCCO2)c2c3c(sc2n1)CCC3` (stereo not drawn), the PXC50 runs as follows: (MAX_EFFECT 5.303030303) below 4; (MAX_EFFECT 6.632653061) below 4.
`NC(=O)c1ccc(Cl)cc1Cl` came in with a PXC50 (MAX_EFFECT 4.967602592) below 3 and a PXC50 (MAX_EFFECT 16.92015209) below 3.
For `CN(C)CCNC(=O)c1ccc2ccc(N(C)CC3CC3)n2c1`, the PXC50 reads like this: (MAX_EFFECT 42.17687075) below 4; (MAX_EFFECT 43.73831776) below 4.
On to `Cc1cc2c(NC3CCCCC3)nc(-c3cccnc3)nc2s1`, for which the PXC50 runs as follows: (MAX_EFFECT 17.08542714) below 4; (MAX_EFFECT 19.41031941) below 4.
Consider `Cc1sc2nc(CCN)nc(N3CCS(=O)(=O)CC3)c2c1C`, for which the PXC50 is, setting by setting: (MAX_EFFECT 6.266318538) below 4; (MAX_EFFECT 7.049608355) below 4.
As for `CC(C)C[C@H](N)COc1ccccc1-c1ccn(C)n1`, the PXC50 (MAX_EFFECT 7.660455487) was below 4 and the PXC50 (MAX_EFFECT 10.87420043) is below 4.
As for `CCc1nc(NCCO)c2c3c(sc2n1)CCC3`, the PXC50 is, setting by setting: (MAX_EFFECT 3.274559194) below 4; (MAX_EFFECT 5.852417303) below 4.
As to `Nc1nc(-c2cccs2)cc(C(F)(F)F)n1`, the PXC50 is, setting by setting: (MAX_EFFECT 6.382978723) below 4; (MAX_EFFECT 7.772020725) below 4.
Take `Nc1noc2ccc(-c3cnc4ccc(NCCN5CCC(F)(F)CC5)nn34)cc12`: the PXC50 was below 4 (MAX_EFFECT 10.96491228) and below 4 (MAX_EFFECT 13.23155216).
For `CC(C)C[C@H](N)COc1ccc(OCc2ccccc2)c(F)c1`, the PXC50 reads like this: (MAX_EFFECT 25.05175983) below 4; (MAX_EFFECT 28.78464819) below 4.
`COC(=O)c1sc2nc(C)nc(N(C)Cc3cccnc3)c2c1C` registered a PXC50 (MAX_EFFECT 13.66120219) below 4 and a PXC50 (MAX_EFFECT 13.90374332) below 4.
On to `Cc1sc2nc(-c3cccs3)nc(NCCN3CCOCC3)c2c1C`, for which the PXC50 was below 4 (MAX_EFFECT 8.542713568) and below 4 (MAX_EFFECT 8.5995086).
Consider `COc1cc(C(=O)NC2CCCC2)cn2c(N3CCN(S(C)(=O)=O)CC3)ccc12`, for which the PXC50 is 4.17 (BOTTOM 3.193013855, HILLSLOPE 0.707285439, MAX_EFFECT 58.33333333, TOP 100.0) and 4.43 (BOTTOM -2.394752883, HILLSLOPE 0.813527414, MAX_EFFECT 65.35087719, TOP 100.0).
